Consider 21 compounds from PubChem BioAssay AID2778 (National Center for Advancing Translational Sciences (NCATS), 2010).

Records with an inconclusive call do not appear. A number with no mark means an inactive call. Active and inactive are the calls of the source. Calls come from the whole dose curve; as a rule, active = well fitted inhibition curve with a large enough effect; inconclusive = small, poorly fitted or top-dose-only effect, or effect the other way; inactive = flat fitted curve, though single readings scatter.
% is set by controls: 0 for no effect and ±100 for the full control effect; potency is the fitted concentration of half-maximal effect.

Sequence of Menin (Homo sapiens) (O00255 whole entry, looked up): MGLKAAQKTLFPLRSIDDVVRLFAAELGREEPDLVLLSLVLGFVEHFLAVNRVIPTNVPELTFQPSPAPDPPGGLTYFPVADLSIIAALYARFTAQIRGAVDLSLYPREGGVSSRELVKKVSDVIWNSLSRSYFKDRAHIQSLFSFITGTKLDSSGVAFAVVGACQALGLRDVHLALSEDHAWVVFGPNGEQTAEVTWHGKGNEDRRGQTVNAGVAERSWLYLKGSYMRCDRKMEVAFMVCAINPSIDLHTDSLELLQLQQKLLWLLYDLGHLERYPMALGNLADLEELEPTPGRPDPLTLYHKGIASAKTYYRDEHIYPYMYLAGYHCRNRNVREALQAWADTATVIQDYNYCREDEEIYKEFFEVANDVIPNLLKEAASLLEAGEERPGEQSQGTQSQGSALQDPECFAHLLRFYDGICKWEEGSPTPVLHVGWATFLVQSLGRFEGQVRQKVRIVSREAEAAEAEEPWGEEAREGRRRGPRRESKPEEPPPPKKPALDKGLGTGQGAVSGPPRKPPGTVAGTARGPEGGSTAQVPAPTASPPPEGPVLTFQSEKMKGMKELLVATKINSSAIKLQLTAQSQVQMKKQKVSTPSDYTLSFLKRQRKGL

The target of the test is Menin (Homo sapiens) (UniProt O00255). Nature of the test: Confirmation of Inhibitors Targeting the Menin-MLL Interaction in MLL Related Leukemias: Confirmation in an HTRF (commercial TR-FRET) Assay using His-tagged menin and biotin-labeled MLL peptide. Conditions: His-menin / biotin-MLL peptide binding; series mostly up to 126 µM; activity change, negative = inhibition: at the top concentration. In outline:
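HTRF: His6-menin (200 nM) and biotin-MLL-w.t. peptide (80 nM) preincubated 15 min, then compounds 1 hr at ambient, before Eu-cryptate anti-His (3.5 nM) and streptavidin-XL665 (10 nM) for 1 h; 50 mM Tris-HCl pH 7.5, 50 mM NaCl, 1 mM DTT, BSA.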
In general terms: TR-FRET usually uses a lanthanide donor and a delayed reading to cut background.
`COc1cnc(-c2ccccn2)nc1N(C)c1ccccc1`: the “activity change, negative = inhibition” value was 4.38%. In the case of `CC(=O)c1cccc(OCC(O)CNCC2COc3ccccc3O2)c1` (stereo unspecified), the “activity change, negative = inhibition” value was 6.05%. On the same count and under the same terms, the same measure for `CC(c1ccncn1)N(C)Cc1nc(-c2ccc(C(F)(F)F)cc2)no1` (stereo unspecified): 7.72%; for `COCCn1c(C)c(C)c2c(NCCc3ccccc3)ncnc21`: 5.34%; for `CCc1nnc(NC(=O)C2(C)COC(c3ccc(OC)cc3)OC2)s1` (stereo unspecified): -0.226%. On the same count and under the same terms, then `COc1ccc(CN2CCN(C(C)C(=O)N(C)Cc3cccc(F)c3)CC2)cc1OC` (stereo unspecified), with -4.13%; and `COC(=O)Cc1c(C)nc2nc(-c3ccc(OC)cc3)[nH]n2c1=O`, with -3.42% [at 383 µM]. Consider `CC(NC(=O)c1cnc2ccccc2n1)c1ccccc1` (stereo unspecified), for which the “activity change, negative = inhibition” value is -5.38% [at 383 µM]. `COc1ccc(Cn2nnnc2C(c2ccccc2)N2CCN(C3CCCC3)CC2)cc1` (stereo unspecified): the “activity change, negative = inhibition” value was 2.29%. Consider `CN1CCS/C1=C/C=C1/SC(=S)N(Cc2ccccc2)C1=O`, for which the “activity change, negative = inhibition” value was -22.5%. On to `Cc1ccc(NC(=O)CN(C)C(=O)COc2cccc3cccnc23)cc1`, for which the “activity change, negative = inhibition” value was -4.79% [at 383 µM]. With `CN(C)CCCOc1ccc2c(c1)Sc1ccccc1CC2=O`, the “activity change, negative = inhibition” value is -10.1%. On to `O=C(CSc1nnc(-c2c[nH]c3ccccc23)o1)c1ccc(-c2ccccc2)cc1`, for which the “activity change, negative = inhibition” value is -14.1%. For `CC(C)Sc1nc(N2CCOCC2)c2c3c(sc2n1)COC(C)(C)C3`, the Potency was 316 µM (active). Regarding `C=C1CCC[C@]2(C)C[C@H]3OC(=O)C(CNCCN(CC)CC)[C@H]3CC12` (stereo partly specified), the “activity change, negative = inhibition” value was 0.515%. Regarding `COc1ccc2[nH]c(=O)c(CN(Cc3cccs3)C(=S)Nc3cccc(C)c3)cc2c1`, the “activity change, negative = inhibition” value is -20%.

Take `CCOc1ccc(-c2nn(-c3ccccc3)cc2/C=C2\SC(N)=NC2=O)cc1C`: the “activity change, negative = inhibition” value is -18.9% [at 383 µM]. Regarding `COc1cc(SC)ccc1C(=O)Nc1cccc(C2OCCCO2)c1`, the “activity change, negative = inhibition” value is -11.9% [at 383 µM]. `Cc1ccccc1-c1cncnc1NC1CCNCC1`: the “activity change, negative = inhibition” value was -14.4% [at 383 µM]. As to `C=C(C)CNC(=S)Nc1cccc2cnccc12`, the “activity change, negative = inhibition” value is 6.82%. Regarding `CCCC(c1nnnn1Cc1cccs1)N1CCN(C2CCCC2)CC1` (stereo unspecified), the “activity change, negative = inhibition” value is -23.6%.
